In PubChem BioAssay AID1530 (NMMLSC, 2009) one finds percent response data, which are given here for 27 compounds.

The campaign covered roughly 290,000 compounds. About 1,000 (0.34%) were called active. The sample as a whole holds a higher share of actives than the screen did. Values without a mark were called inactive. No stated cut-off is given here; in the data, active means percent response above about 24% (passing the limit was not always enough); inactive means the rest.

This assay concerns MEKK2 (MAP3K2) mutant PB1 domain binding to MEK5, human. Briefly: MEK5 binding signal on mutant MEKK2 PB1, primary screen, biochemical, multiplex bead flow cytometry, Alexa488-MEK5 (AID 1530). As to conditions: at 10 µM, active compounds read high. Background: Flow cytometry measures light scatter and fluorescence of single cells or particles in a stream.
On to `Cc1c(C(=O)N2CCN(c3ccc(F)cc3)CC2)oc2c1C(=O)CCC2`, for which the percent response was 0%.
As for `CCN(CC(=O)Nc1ccc2c(c1)OCO2)S(=O)(=O)c1ccccc1`, the percent response is -3%.
Then `CN(C)CCCNC(=S)NCc1ccc(Cl)cc1`, with 13%; and `CN(C)CCCNC(=S)N1CCN(c2nc(-c3ccccc3)cs2)CC1`, with 25% (active).
Turning to `CCOc1cc(CN2CCN(C(=O)CC(C)C)CC2)ccc1OC`, the percent response is 2%.
To `O=C(CSc1ccc(-c2ccc(Br)cc2)nn1)NCC1CCCO1` (configuration not stated) belongs 6%; to `CCCN(CCC)c1nc2c(C)cccn2c(=O)c1/C=C1/SC(=S)N(Cc2ccco2)C1=O`, 147% (active); to `COc1ccc(-c2nnc(NC(=O)CS(=O)(=O)c3ccc(Cl)cc3)o2)c(OC)c1`, 2%.
Then `CN(Cc1ccccn1)Cc1nc(-c2ccc(Cl)cc2)no1`, with -10%; and `O=C(Cn1ncc2c3ccccc3n(Cc3ccccc3)c2c1=O)NCCCN1CCOCC1`, with 4%.
As for `COC(=O)Nc1ccc(S(=O)(=O)Nc2cc(OC)nc(OC)n2)cc1`, the percent response is 7%.
Then `O=C(CC1NCCNC1=O)Nc1cc(Cl)cc(Cl)c1` (configuration not stated), with 2%; and `CCOC(=O)C1Nc2ccc(C(F)(F)F)cc2C2C=CCC12` (configuration not stated), with 0%.
For the compound `CN(C)CCCN(C(=O)c1ccc(S(=O)(=O)N2CCCc3ccccc32)cc1)c1nc2ccc(F)cc2s1`, the percent response was 65% (active).
As to `O=C(NC1=NCCS1)[C@H](Cc1ccccc1)N1C(=O)c2ccccc2C1=O`, the percent response was 0%.
On to `COc1ccc(OC)c(NC(=O)C2CCCN2S(=O)(=O)c2cccc3nsnc23)c1` (configuration not stated), for which the percent response is 2%.
To `Cc1ccc(NC(=S)N(CCCN2CCCC2)Cc2cccn2Cc2ccc(Cl)cc2)cc1` belongs 57% (active); to `CC(=O)c1ccc(S(=O)(=O)N2CCN(c3nc4c(C)c(C)ccc4cc3C#N)CC2)cc1`, 1%; to `CC(=O)c1cccc(OCc2cc(C(=O)NC(C)Cc3cccnc3)no2)c1` (configuration not stated), 10%.
`COc1cccc(NC(=O)NCc2ccc(F)cc2)c1`: the percent response was -5%.
Then `CCC(C)[C@H]1COCCS(=O)(=O)N1Cc1ccc(C)cc1` (some centres not stated), with -5%; and `O=C(NCCN1CCOCC1)c1ccc(/C=C2\Sc3ccccc3N(Cc3ccc(F)cc3)C2=O)cc1`, with 19%; and `N=C(N)SCc1cccc2ccccc12`, with 91% (active).
To `CCSc1nc2sc3c(c2c(=O)n1-c1ccc(C)cc1)CCN(C)C3` belongs 3%; to `CN(C)CCCN(C(=O)COc1ccccc1)c1nc2c(Cl)cccc2s1`, 87% (active); to `O=C(CP(=O)(c1ccccc1)c1ccccc1)N1CCOCC1`, -5%.
Then `Nc1nc(-c2sc3nc4c(cc3c2N)CCCC4)nc(N2CCOCC2)n1`, with -8%.
